Screen size: about 200,000 compounds; about 18,000 (9%) were called active. This is one part of a sample in which actives are shown more often than they occur. Values without a mark were called inactive. Rule as the data show it: active = inhibition above about 50%; inactive = the rest.
Assay: Leishmania major promastigote growth inhibition, primary screen (AID 1063);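 also: promastigotes grown with compound for 44 hours at 28 °C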
Conditions: Leishmania major promastigotes, resazurin fluorescence viability; at 10 µM; stronger effect = higher value

SMILES	inhibition
COCCN(CCOC)S(=O)(=O)c1ccc(C(=O)Nc2nc3c(s2)CCc2ccccc2-3)cc1	78.1% (active)
CCc1cccc(OC2OC(CO)C(O)C(O)C2NC(C)=O)c1 (configuration not stated)	-8.46%
CCN1CCN(CCCCOc2ccccc2F)CC1	47.3%
CC(C)OCCCNC(=O)c1ccc(C2SCC(=O)N2Cc2ccco2)cc1 (configuration not stated)	-3.9%
O=C(O)c1ccc(/C=N/NC(=S)NCc2ccccc2)cc1	-3.57%
O=C(Nc1ccccc1Cl)/C(Cl)=C(\Cl)S(=O)c1ccccc1 (configuration not stated)	101% (active)
Cc1ccc(NC(=O)CN2CCc3ccccc3C2)cc1	-2.33%
CCCCCNC(=O)c1cccnc1SCC(=O)Nc1ccccc1OC	54% (active)
CC(C)C(=O)Nc1cccc(NC(=S)NC(=O)C(c2ccccc2)c2ccccc2)c1	100% (active)
COc1ccc2nc(SCc3ccccc3)nc(C)c2c1	-8.99%
CC(C)NC(=S)N1CCN(C(c2ccccc2)c2ccccc2)CC1	7.72%
O=C(CC1SCCNC1=O)Nc1ccc(Cl)cc1 (configuration not stated)	-5.68%
CCOc1ccc(NC(=O)CN(C)CC(=O)Nc2cccc(Cl)c2C)cc1OCC	84.2% (active)
CC(=O)NCCc1nc2cc(NC(=O)c3ccccc3)ccc2n1C	-4.08%
C/C(CC(=O)Nc1cccc(C(F)(F)F)c1)=N\NC(=O)C(=O)NCC(C)C	-8.72%
CCC(=O)c1ccc(N2CCN(C(=O)c3cc([N+](=O)[O-])ccc3F)CC2)c(F)c1	12.8%
CCOC(=O)CSc1ccccn1	-7.49%
Nc1[nH]c(=S)nc2nc(-c3ccccc3)c(-c3ccccc3)nc12	29.6%
Cc1nnc(SCc2ccc(C(=O)c3ccc(Cl)cc3)o2)n1-c1ccccc1	98.6% (active)
Cc1ccc(OCC(=O)Nc2ccc(S(=O)(=O)Nc3ccccn3)cc2)cc1	-4.12%
CCOc1ccc(NC(=S)NC(=O)/C=C/c2ccc(OC)cc2)c([N+](=O)[O-])c1	-5.29%

SMILES	inhibition
Cc1ccc2[nH]c(=O)c(CN(CC3COCCO3)C(=O)Nc3ccccc3C)cc2c1 (configuration not stated)	4%
O=C(CN1C(=O)/C(=C\c2ccccc2F)SC1=S)Nc1nc2ccccc2s1	-3.34%
COc1ccc(OC)c(C2C3=C(N=c4s/c(=C\c5cccc(O)c5)c(=O)n42)c2ccccc2CC3)c1 (configuration not stated)	75.7% (active)
CCOC(=O)c1sc(=NC(=O)/C=C/c2cccs2)n(C)c1C	-7.45%
Cc1ccc(-n2c(SCC(=O)Nc3ncc(Cl)cc3Cl)nc3ccccc32)cc1	89.5% (active)
Cc1c(NC(=O)CCC2CCCCC2)cc(C(=O)N2CCOCC2)cc1[N+](=O)[O-]	-3.89%
C[C@@H]1C[C@@H]2O[C@H]2/C=C\C=C\C(=O)Cc2c(Cl)c(O)cc(O)c2C(=O)O1	100% (active)
O=C(Nc1ccc(S(=O)(=O)Nc2ncccn2)cc1)c1cncc(Br)c1	-5.97%
O=C1NC(c2cccc(Cl)c2)Nc2ccccc21 (configuration not stated)	-1.93%
COC(c1ccccc1)c1nnc(CCC(=O)N2CCN(CCOc3ccccc3)CC2)o1 (configuration not stated)	-4.38%
O=C(Nc1ccnc(-c2ccncc2)n1)c1cccs1	1.21%
Cc1ccc2[nH]c3c(c2c1)CN(C(=O)CN1CCN(c2ccccc2)CC1)CC3	69.5% (active)
COc1ccc(-c2csc(NC(=O)COC(=O)Cc3ccc(Cl)cc3Cl)n2)cc1	1.41%
CCc1cccc2c(=O)c(C(=O)NCCCOC)c[nH]c12	-1.23%
Cn1cnnc1SCC(=O)NNC(=O)COc1ccc(Br)cc1	-4.37%
CC1CCN(c2ccc([N+](=O)[O-])cc2C(N)=O)CC1	-3.26%
Cc1cc(C(=O)CSc2nc(N)cc(=O)[nH]2)c(C)n1-c1cccc(F)c1	23.6%
CC(C)(C)NC(=O)NC(=O)COC(=O)Cc1c(F)cccc1Cl	2.42%
CCOC(=O)c1oc2c(CN3CCN(C)CC3)c(O)ccc2c(=O)c1-c1ccc(Br)cc1	23.6%
NC(=O)COC(=O)c1sc2cc(F)ccc2c1Cl	-4.95%
CCC1CCCCN1CCCNC(=O)Cn1nc(-c2ccccc2)ccc1=O (configuration not stated)	-4.42%

SMILES	inhibition
COc1ccc(/C=C/C(=O)c2cc(Br)ccc(=O)c2O)cc1	-3.91%
CC(=O)N1CCN(c2ccc(NCc3ccc(C(C)C)cc3)cc2)CC1	81.4% (active)
Cc1cc(C)c(C#N)c(SCC(=O)Nc2ccccc2)n1	-5.68%
CCC(C)(C)NC(=O)C(c1cccc(OC)c1OC)N(CC(C)C)C(=O)CCC(=O)Nc1cc(C)on1 (configuration not stated)	9.34%
CN1CCN(CC(=O)Nc2cccc([N+](=O)[O-])c2)CC1	-5.42%
COc1ccc(S(=O)(=O)N(C)CC(=O)N2CCCC2)cc1Cl	-0.12%
CN(C)c1nc(-c2cccnc2)nc(-c2ccc(Cl)cc2)c1C#N	8.3%
Cn1c(N)cc(-c2ccc(F)cc2)c(C#N)c1=O	0.6%
Cc1ccc(-n2c(N)c(C(=O)N3CCOCC3)sc2=S)c(C)c1	6.62%
Cc1ccc(C)c(NC(=O)CSc2nnc(Cc3cccn3C)n2-c2ccc(F)cc2)c1	-0.8%
O=C1CCC(CCC(=O)N2CCCC(C(=O)c3ccc(Cl)cc3)C2)=NN1 (configuration not stated)	-5.05%
CCOCCCNC(=S)N1CCC(NC(=O)C2CCCCC2)CC1	-5.68%
CCN(CC)S(=O)(=O)c1ccc2[nH]cc(C(=O)NCCc3ccccc3)c(=O)c2c1	7.93%
CCOC(=O)C/C(C)=N\Nc1ccc([N+](=O)[O-])cc1[N+](=O)[O-]	2.68%
Cc1cccc(Oc2c([N+](=O)[O-])c(=O)n(C)c3ccccc23)c1	-3.73%
O=C(c1ccc(C(F)(F)F)cc1)C1CCCN(C(=O)c2csnn2)C1 (configuration not stated)	-5.59%
COc1ccc(C/C(C)=N/NC(=O)c2ccncc2)cc1	-6.69%
c1cncc(-c2nnc3n2C2(CCCCC2)Cc2ccccc2-3)c1	-0.67%
Cc1ccc(C(=O)N/C(=C/c2ccco2)C(=O)NCCc2c[nH]c3ccccc23)cc1C	32.8%
COc1cc(NC(=O)c2ccccc2NS(=O)(=O)c2ccc(Cl)s2)cc(OC)c1	74.3% (active)

From PubChem BioAssay AID1063 (University of Pittsburgh Molecular Library Screening Center, 2008)
